Results: PubChem BioAssay
The source made the active and inactive calls.

Assays:
[1] = small-molecule microarray binders of probe aShh, primary screen, biochemical, biotinylated probe, 635/667 nm fluorescence (AID 1114); conditions: higher = more signal;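 note: probe is biotin-labelled aShh protein from a stem cell growth factor screen; measures binding of labelled protein to compounds printed on the slide; score merges feature fluorescence at 667 nm with signal-to-noise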
[2] = small-molecule microarray binders of probe aNog, primary screen, biochemical, biotinylated probe, 635/667 nm fluorescence (AID 1115); conditions: higher = more signal;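 note: probe is biotinylated aNog protein used at 0.15 µg/mL for 1 h at 4 C; z-score combines 667 nm fluorescence of each spot with its signal to noise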
[3] = biological target: Torsin-1A-interacting protein 1 (Homo sapiens) (UniProt Q5JTV8); test: LAP1 binders from COS7 cell lysate, primary screen, small-molecule microarray, 635/667 nm fluorescence (AID 1116); conditions: COS7-hLAP1 lysate binding, 635 nm fluorescence, higher = more signal
Albumin (Bos taurus) = Albumin (Bos taurus) (UniProt P02769); test: bovine serum albumin binders on microarray, profiling panel, artefact control for SMM control protein annotation, biochemical, small-molecule microarray, Alexa647 label, 635/667 nm fluorescence (AID 1118); conditions: BSA-A647 binding, fluorescence 635 nm, higher = more signal;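 note: score merges 667 nm emission intensity and signal-to-noise per printed compound spot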
[4] = small-molecule microarray binders of probe aXIP, primary screen, biochemical, NeuroSMM set, 635/667 nm fluorescence (AID 1119); conditions: higher = more signal, called active from +8 up or from −8 down;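 note: probe is the protein aXip251-270 applied at 1 µg/mL to compound-printed slides; binding of probe to printed compounds measured as 667 nm fluorescence plus signal to noise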
[5] = small-molecule binders of probe aNOTCH3, primary screen, biochemical, small-molecule microarray, 635/667 nm fluorescence (AID 1120); conditions: higher = more signal;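 note: probe is a biotin-tagged antibody raised against NOTCH3 rather than NOTCH3 protein; score merges spot fluorescence near 667 nm with spot signal to noise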
[6] = small-molecule binders of probe aNOTCH2, primary screen, biochemical, small-molecule microarray, 635/667 nm fluorescence (AID 1121); conditions: higher = more signal;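 note: score merges feature fluorescence read at 667 nm with its signal to noise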
[7] = biological target: Carbonic anhydrase 2 (Homo sapiens) (UniProt P00918); test: CAII small-molecule binders, profiling panel, biochemical, small-molecule microarray, Alexa647-labelled CAII (AID 1122); conditions: CAII-A647 binding fluorescence, higher = more signal
[8] = COS7 lysate on small-molecule microarray, probe aHis, 635 nm (AID 1123); conditions: COS7 cell lysate, fluorescence, higher = more signal;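 note: z-score combines 667nm fluorescence intensity with signal-to-noise per printed compound spot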
[9] = compound binding in COS7 lysate, probe aLAP1, primary screen, cell lysate, small-molecule microarray (AID 1124); conditions: probe aLAP1, fluorescence, higher = more signal;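 note: lysate comes from COS7 cells expressing LAP1 and is applied at 0.3 µg/mL; score merges spot fluorescence near 667 nm with signal-to-noise over triplicate slides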
Sam68 (KHDRBS1) = test: Sam68 small-molecule binders, primary screen, biochemical, small-molecule microarray, 635 nm fluorescence (AID 1125); conditions: small-molecule microarray binding, higher = more signal;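 note: score merges 667 nm channel intensity with signal to noise over triplicate slides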
[10] = test system: Chordin-like protein 2 (CHRDL2); test: CHRDL2 small-molecule binders, primary screen, biochemical, small-molecule microarray, 635 nm fluorescence (AID 1126); conditions: small-molecule microarray binding, fluorescence 635 nm; higher = more signal;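 note: printed compound slides probed with Chrdl2 protein at 4 µg/mL for 1 h at 4 C; score merges 667 nm emission intensity with signal to noise over three replicate slides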
[11] = biological target: Concanavalin-A (Canavalia ensiformis) (UniProt P02866); test: ConA small-molecule binders, primary screen, artefact control for SMM control protein annotation, biochemical, small-molecule microarray, Alexa647 label, 635 nm (AID 1127); conditions: ConA-A647 binding fluorescence, higher = more signal;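 note: z combines 667 nm emission intensity with signal-to-noise across three replicate slides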
[12] = anti-His antibody binders, primary screen, artefact control for SMM control protein annotation, biochemical, small-molecule microarray, 635 nm fluorescence (AID 1128); conditions: anti-His Alexa647 antibody binding, higher = more signal;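 note: score merges feature fluorescence with signal-to-noise for each printed compound spot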
[13] = test system: Human papillomavirus type 1a E7 protein (residues 1-88); test: HPV1a E7 small-molecule binders, primary screen, biochemical, small-molecule microarray, residues 1-88, 635 nm (AID 1129); conditions: small-molecule microarray binding, fluorescence 635 nm; higher = more signal
[14] = biological target: Focal adhesion kinase 1 (Homo sapiens) (UniProt Q05397); test: small-molecule microarray binders of FAK, primary screen, biochemical, 635/667 nm fluorescence, BSA, DTT (AID 1130); conditions: PTK2 binding, 635 nm fluorescence, higher = more signal;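 note: composite of spot emission at 667 nm and signal to noise over triplicate slides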
[15] = test system: Fibrinogen (Alexa647-labelled); test: fibrinogen binders on compound microarrays, profiling panel, artefact control for SMM control-protein annotation, biochemical, small-molecule microarray, 635/667 nm fluorescence (AID 1131); conditions: fibrinogen-A647 binding fluorescence, higher = more signal;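 note: z-score merges 667 nm fluorescence with per-spot signal-to-noise over triplicate slides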
[16] = biological target: Follistatin (Homo sapiens) (UniProt P19883); test: follistatin binders on small-molecule microarrays, primary screen, biochemical, small-molecule microarray, 635/667 nm fluorescence (AID 1132); conditions: FST binding, 635 nm fluorescence, higher = more signal
[17] = biological target: Fibroblast growth factor 2 (Homo sapiens) (UniProt P09038); test: FGF2 binders on small-molecule microarrays, primary screen, biochemical, small-molecule microarray, 635/667 nm fluorescence (AID 1133); conditions: small-molecule microarray binding, FGF2, fluorescence 635/667; higher = more signal
[18] = mitochondrial membrane potential change in A549 cells, profiling panel, cell-based, JC-1 fluorescence, basal, 24 h, 100 nL (AID 1138); conditions: higher = more signal;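 note: A549 lung adenocarcinoma cells under basal conditions with no added stimulus; test concentration not given here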

Concanavalin-A (Canavalia ensiformis), sequence (P02866 whole entry, looked up): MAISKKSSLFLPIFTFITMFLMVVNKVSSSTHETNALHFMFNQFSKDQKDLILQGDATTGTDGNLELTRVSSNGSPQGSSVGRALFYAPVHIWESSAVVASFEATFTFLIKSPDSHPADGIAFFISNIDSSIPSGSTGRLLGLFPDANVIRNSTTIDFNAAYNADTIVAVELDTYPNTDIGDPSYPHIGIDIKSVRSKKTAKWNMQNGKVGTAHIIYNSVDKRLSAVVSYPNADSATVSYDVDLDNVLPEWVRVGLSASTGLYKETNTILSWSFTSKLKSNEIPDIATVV
Focal adhesion kinase 1 (Homo sapiens), sequence (Q05397 whole entry, looked up): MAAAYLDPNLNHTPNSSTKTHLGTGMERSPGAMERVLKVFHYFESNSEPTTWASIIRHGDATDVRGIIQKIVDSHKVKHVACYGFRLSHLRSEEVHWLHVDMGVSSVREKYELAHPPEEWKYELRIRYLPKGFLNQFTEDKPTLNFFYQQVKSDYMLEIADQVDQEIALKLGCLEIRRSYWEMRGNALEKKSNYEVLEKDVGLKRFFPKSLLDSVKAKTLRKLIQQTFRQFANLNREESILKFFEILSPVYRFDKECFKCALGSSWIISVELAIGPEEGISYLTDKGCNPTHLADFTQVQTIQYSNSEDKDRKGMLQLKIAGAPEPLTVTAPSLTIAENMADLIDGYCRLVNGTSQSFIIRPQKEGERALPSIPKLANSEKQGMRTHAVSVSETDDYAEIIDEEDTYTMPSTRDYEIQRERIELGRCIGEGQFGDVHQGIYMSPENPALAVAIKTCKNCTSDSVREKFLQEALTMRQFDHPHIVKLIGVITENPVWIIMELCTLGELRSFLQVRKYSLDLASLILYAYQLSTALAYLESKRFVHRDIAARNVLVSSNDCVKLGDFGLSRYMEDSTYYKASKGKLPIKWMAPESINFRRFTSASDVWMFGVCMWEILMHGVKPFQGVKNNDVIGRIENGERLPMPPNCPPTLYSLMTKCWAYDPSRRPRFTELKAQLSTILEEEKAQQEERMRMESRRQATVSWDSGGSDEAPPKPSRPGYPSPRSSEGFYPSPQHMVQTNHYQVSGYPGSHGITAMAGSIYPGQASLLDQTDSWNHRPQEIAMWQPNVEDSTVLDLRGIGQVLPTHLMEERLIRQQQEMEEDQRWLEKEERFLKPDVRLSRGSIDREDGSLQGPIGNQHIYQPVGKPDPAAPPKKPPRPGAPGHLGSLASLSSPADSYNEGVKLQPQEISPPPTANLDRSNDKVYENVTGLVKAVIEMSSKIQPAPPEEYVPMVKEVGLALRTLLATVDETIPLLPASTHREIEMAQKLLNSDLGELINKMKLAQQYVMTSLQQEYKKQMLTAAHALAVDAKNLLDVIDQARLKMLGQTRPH
Follistatin (Homo sapiens), sequence (P19883 whole entry, looked up): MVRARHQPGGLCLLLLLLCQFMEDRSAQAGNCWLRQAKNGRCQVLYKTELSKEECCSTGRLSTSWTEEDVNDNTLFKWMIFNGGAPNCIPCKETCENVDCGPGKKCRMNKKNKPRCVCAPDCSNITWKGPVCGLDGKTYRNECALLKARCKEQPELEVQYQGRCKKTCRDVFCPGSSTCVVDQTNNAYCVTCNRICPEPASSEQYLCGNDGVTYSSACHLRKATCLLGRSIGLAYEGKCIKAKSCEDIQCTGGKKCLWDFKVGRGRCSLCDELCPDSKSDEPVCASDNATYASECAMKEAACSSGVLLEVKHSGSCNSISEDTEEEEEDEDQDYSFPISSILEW
Albumin (Bos taurus), sequence (P02769 whole entry, looked up): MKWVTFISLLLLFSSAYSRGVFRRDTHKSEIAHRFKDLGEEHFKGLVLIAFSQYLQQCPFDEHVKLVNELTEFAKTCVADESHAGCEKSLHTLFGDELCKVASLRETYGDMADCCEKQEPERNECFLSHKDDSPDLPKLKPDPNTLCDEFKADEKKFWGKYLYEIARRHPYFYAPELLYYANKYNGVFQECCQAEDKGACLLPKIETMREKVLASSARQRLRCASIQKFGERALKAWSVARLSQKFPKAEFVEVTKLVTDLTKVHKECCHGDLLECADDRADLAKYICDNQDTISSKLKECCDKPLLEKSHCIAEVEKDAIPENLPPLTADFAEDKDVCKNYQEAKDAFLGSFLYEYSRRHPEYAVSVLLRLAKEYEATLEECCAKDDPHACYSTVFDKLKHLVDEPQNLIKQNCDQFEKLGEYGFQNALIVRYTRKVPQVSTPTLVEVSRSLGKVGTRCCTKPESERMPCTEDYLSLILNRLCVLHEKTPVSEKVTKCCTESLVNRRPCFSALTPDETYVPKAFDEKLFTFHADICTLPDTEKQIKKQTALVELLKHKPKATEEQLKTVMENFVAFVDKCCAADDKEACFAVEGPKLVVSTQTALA
Fibroblast growth factor 2 (Homo sapiens), sequence (P09038 whole entry, looked up): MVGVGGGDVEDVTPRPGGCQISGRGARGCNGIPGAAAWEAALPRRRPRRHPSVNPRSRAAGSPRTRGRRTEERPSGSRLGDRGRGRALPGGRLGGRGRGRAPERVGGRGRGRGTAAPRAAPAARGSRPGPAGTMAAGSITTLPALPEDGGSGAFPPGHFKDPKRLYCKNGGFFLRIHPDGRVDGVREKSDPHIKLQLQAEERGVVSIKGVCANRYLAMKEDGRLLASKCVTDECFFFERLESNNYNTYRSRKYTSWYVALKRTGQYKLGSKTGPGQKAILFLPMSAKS
Torsin-1A-interacting protein 1 (Homo sapiens), sequence (Q5JTV8 whole entry, looked up): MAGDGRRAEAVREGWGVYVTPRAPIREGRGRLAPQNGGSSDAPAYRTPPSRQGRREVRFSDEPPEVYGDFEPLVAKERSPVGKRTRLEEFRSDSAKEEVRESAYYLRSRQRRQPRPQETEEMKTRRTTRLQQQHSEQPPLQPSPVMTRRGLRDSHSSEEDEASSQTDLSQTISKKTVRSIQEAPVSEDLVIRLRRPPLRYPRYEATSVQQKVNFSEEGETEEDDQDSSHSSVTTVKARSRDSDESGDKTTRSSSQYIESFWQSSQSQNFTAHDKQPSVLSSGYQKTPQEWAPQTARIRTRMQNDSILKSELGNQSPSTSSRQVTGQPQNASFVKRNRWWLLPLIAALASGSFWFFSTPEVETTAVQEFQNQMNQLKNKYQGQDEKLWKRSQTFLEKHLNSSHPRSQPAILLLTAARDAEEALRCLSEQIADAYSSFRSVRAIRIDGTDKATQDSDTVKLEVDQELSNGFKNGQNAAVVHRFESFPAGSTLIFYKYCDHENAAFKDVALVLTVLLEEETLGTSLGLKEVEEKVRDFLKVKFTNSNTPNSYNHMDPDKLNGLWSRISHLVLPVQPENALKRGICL

Row | SMILES | composite z-score [1] | composite z-score [2] | composite z-score [3] | composite z-score (Albumin (Bos taurus)) | composite Z-score [4] | composite z-score [5] | composite z-score [6] | composite z-score [7] | composite z-score [8] | composite z-score [9] | composite z-score (Sam68 (KHDRBS1)) | composite z-score [10] | composite z-score [11] | composite z-score [12] | composite z-score [13] | composite z-score [14] | composite z-score [15] | composite z-score [16] | composite z-score [17] | z-score [18]
1 | CN1C=C(C(=O)OCCS(C)(=O)=O)C(C(=O)OCCS(C)(=O)=O)=CC(CCCO)=CC1c1cccs1 (stereo not given) | -0.0011 | -0.036 | 0.151 | -0.945 | 1.4 (inactive) | -0.132 | -0.0837 | -0.167 | -0.12 | 0.0548 | 1.13 | 0.443 | -0.508 | 0.478 | 0.77 | 0.275 | -0.463 | 0.775 | 0.371 | 3.12
2 | COc1ccc(CCNC(=O)[C@@]2(Sc3ccc(C)cc3)CC(=O)N(Cc3ccccc3)[C@@H]2c2ccc(CO)cc2I)cc1 | -0.596 | 0.0805 | -0.72 | -0.605 | -0.224 (inactive) | -0.289 | -0.2 | 0.377 | 0.666 | 2.03 | 0.247 | -0.974 | 0.508 | 1.06 | 0.408 | 0.0363 | -0.718 | -0.168 | -0.662 | 2.51
3 | C=C(COC)C(=O)CC[C@H](OC(=O)c1cccnc1)c1cccc(OCCO)c1 | 0.841 | 0.958 | 1.49 | -0.197 | -0.19 (inactive) | 0.53 | 0.156 | 0.608 | 0.613 | 0.123 | 0.579 | 0.601 | -0.0509 | -0.107 | 0.0325 | 0.481 | -0.09 | 0.896 | 1.57 | 1.39
4 | C=CC[C@]1(C(=O)N(C)C)N=C(c2ccc(OCCCO)cc2)O[C@H]1c1ccccc1CN=[N+]=[N-] | -0.174 | 1.24 | 1.92 | 0.79 | 0.328 (inactive) | -0.014 | 0.0111 | 0.548 | 2.11 | 0.79 | 1.04 | -0.474 | 1.11 | 1.84 | 1.23 | 0.418 | 0.415 | 1.27 | 0.521 | 2.49
5 | CCCCCN1CC=CC23O[C@@H]4/C=C\CCC(C)OC(=O)C4[C@H]2C(=O)N(CCO)[C@@H]3C1=O (stereo not given in full) | -0.279 | 0.552 | -0.0418 | -1.09 | 0.547 (inactive) | -0.28 | -0.172 | 0.905 | 0.663 | 0.0877 | -0.106 | -1.79 | -0.773 | 1.31 | -0.85 | -0.081 | -2.44 | -0.869 | -1.2 | 0.33
6 | C=CC[C@@]1(C(=O)NCc2ccccc2)N=C(c2ccc(OCCCO)cc2)O[C@@H]1c1ccccc1 | 0.123 | 0.49 | 1.68 | 0.864 | 0.118 (inactive) | 0.0762 | -0.061 | 0.493 | 2.56 | 0.268 | 0.966 | -0.353 | 0.454 | 1.11 | 1.16 | 0.997 | -0.017 | -0.646 | -1.1 | 0.215
7 | CC(=O)OC(C/C=C\B1OC(C)(C)C(C)(C)O1)c1ccccc1 (stereo not given) | -0.0813 | -0.405 | -0.0001 | -0.274 | -0.806 (inactive) | -0.146 | -0.166 | -0.411 | -0.279 | -0.0949 | 0.0684 | 1.09 | -0.923 | -0.0541 | -0.373 | -0.379 | 0.221 | 0.0255 | -0.377 | 1.45
8 | COCCCNC(=O)[C@@]1(CCS(=O)(=O)c2ccccc2)N=C(c2ccc(OCCCO)cc2)O[C@H]1c1ccccc1CN=[N+]=[N-] | 0.81 | 0.64 | 0.732 | 0.91 | 0.582 (inactive) | 0.448 | 0.0763 | 0.528 | 2.3 | 0.561 | 1.22 | -0.308 | 1.12 | 2.56 | 1.21 | 1.17 | 0.989 | 1.4 | 1.53 | 0.579
9 | C=CCOC(=O)[C@H]1[C@@H]2C(=O)O[C@@H](c3ccccc3)[C@@H](c3ccccc3)N2[C@@H](c2ccc(OCCOC(=O)[C@H]3C[C@H]4C(=O)N5CCC[C@H]5C(=O)N4[C@H]3c3cccc(OCCO)c3)cc2)[C@]12C(=O)Nc1ccccc12 | 0.263 | 0.228 | 0.925 | -0.592 | 1.51 (inactive) | -0.0647 | -0.0424 | 0.466 | 2.31 | -0.103 | 1.31 | 1.37 | 0.96 | 1.34 | 1.16 | 0.903 | 0.47 | 1.34 | 1.57 | -0.851
10 | COC(=O)c1c(CC[C@@H](CO)NC(=O)Nc2ccc(OC)cc2)oc(C(=O)Cc2ccccc2)c1C(=O)OC | -0.138 | 0.068 | 0.333 | 0.771 | 0.466 (inactive) | -0.004 | -0.0776 | 0.656 | 0.261 | 0.21 | 0.603 | 0.12 | 0.688 | -0.177 | 0.45 | -0.181 | 0.211 | 0.473 | 0.434 | 1.02
11 | COCCOC(=O)N1C(=O)[C@@]2(c3ccccc31)[C@H](C(=O)Nc1nc3ccccc3s1)[C@H]1C(=O)O[C@H](c3ccccc3)[C@H](c3ccccc3)N1[C@@H]2c1ccc(O)cc1 | 0.489 | 0.134 | 0.94 | 0.794 | -0.706 (inactive) | 0.288 | -0.0551 | 0.435 | 0.903 | 0.418 | 1.3 | 0.318 | 1.21 | 1.68 | 1.2 | 0.261 | 0.976 | 1.32 | 1.06 | -2.31
12 | CC(C)C(CO)N1C(=O)[C@@H]2C3C(=O)OCCC/C=C\[C@H]3OC23C=CCN(C(C)C)C(=O)[C@@H]13 (stereo not given in full) | -0.0035 | 0.0599 | 1.69 | -1.36 | 1.77 (inactive) | -0.214 | -0.168 | 0.865 | 1.37 | 1.95 | 0.879 | -1.5 | -0.341 | -1.74 | -0.809 | 0.0086 | -0.935 | -1.05 | -0.993 | 0.743
13 | [N-]=[N+]=Nc1ccccc1[C@H]1OC(c2ccc(OCCCO)cc2)=N[C@@]1(Cc1ccccc1)C(N)=O | 1.03 | 0.489 | 1.12 | 0.869 | 0.382 (inactive) | 0.416 | 0.0521 | 0.623 | 0.798 | 0.577 | 1.31 | -0.751 | 1.16 | 2.59 | 1.21 | 0.0957 | 0.997 | 1.32 | 0.479 | 1.5
14 | COCCOC(=O)N1C(=O)[C@@]2(c3cc(C#CC4(O)CCCCCC4)ccc31)[C@H](C(=O)NC[C@H](O)c1ccccc1)[C@H]1C(=O)O[C@H](c3ccccc3)[C@H](c3ccccc3)N1[C@@H]2c1ccccc1OCCO | 0.699 | -0.0939 | 0.945 | -0.383 | 1.51 (inactive) | 0.0596 | -0.0956 | 0.668 | 1.04 | -0.0189 | 1.32 | 0.405 | 1.14 | 0.67 | 1.16 | 0.714 | 0.873 | 1.28 | 1.56 | -0.88
15 | COCCCNC(=O)[C@@]1(Cc2ccccc2)N=C(c2ccc(OCCCO)cc2)O[C@H]1c1ccccc1N=[N+]=[N-] | 1.02 | 0.805 | 0.948 | 0.765 | -0.597 (inactive) | 0.385 | 0.0538 | 0.405 | 0.877 | 0.516 | 0.846 | -0.297 | 0.0647 | 0.644 | 1.16 | 0.635 | 0.881 | 1.48 | 1.58 | 2.03
16 | C=CCNC(=O)[C@@H]1[C@H]2C(=O)O[C@H](c3ccccc3)[C@H](c3ccccc3)N2[C@H](c2ccc(O)cc2)[C@@]12C(=O)Nc1ccccc12 | 0.0756 | 0.955 | -0.0205 | -0.989 | 0.0737 (inactive) | -0.246 | -0.22 | 0.55 | 1.12 | 0.324 | 0.502 | -0.939 | 0.516 | -0.391 | -0.227 | 0.394 | -0.0121 | 0.981 | 0.143 | 0.715
